Test results as given in PubChem BioAssay AID1159580 (chemical genetic matrix, 2015).
Screen size: about 5,500 compounds; about 2,000 (36%) were called active. Roughly 18% stayed inconclusive and do not appear here. Rule as the data show it: active = normalized growth mostly below about 0.91 (no sharp cut-off); inconclusive = no clear call, values can overlap the other calls; inactive = mostly above about 0.92. The list shows a part of the results.

Assay: chemical genetic growth profiling, strain panel (AID 1159580);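 also: tested at 20 µM; growth read once vehicle control cultures reached saturation at 30 °C; 1 = growth at the plate median or of vehicle wells; lower values mean less growth of the strain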
Settings: growth OD
[1] = S. cerevisiae deletion strains, locus YCL061C, strain MRC1, hits give low values
[2] = S. cerevisiae deletion strains, locus YHR030C, strain SLT2, hits give low values

Measured: normalized growth

CCOC(CN(c1ccc(F)cc1)S(=O)(=O)c1ccc(F)cc1F)OCC
inactive: S. cerevisiae deletion strains, locus YAL013W, strain DEP1, hits give low values 1 | S. cerevisiae deletion strains, locus YBR229C, strain ROT2, hits give low values 1 | [1] 1.01 | S. cerevisiae deletion strains, locus YDL101C, strain DUN1, hits give low values 0.98 | S. cerevisiae deletion strains, locus YDL134C, strain PPH21, hits give low values 1.01 | S. cerevisiae deletion strains, locus YDR150W, strain NUM1, hits give low values 0.957 | S. cerevisiae deletion strains, locus YEL061C, strain CIN8, hits give low values 0.986 | S. cerevisiae deletion strains, locus YGR078C, strain PAC10, hits give low values 0.997 | [2] 0.936 | S. cerevisiae deletion strains, locus YHR087W, strain rtc3, hits give low values 1.03 | S. cerevisiae deletion strains, locus YJR043C, strain POL32, hits give low values 0.989 | S. cerevisiae deletion strains, locus YJR075W, strain HOC1, hits give low values 0.981 | S. cerevisiae deletion strains, locus YLR039C, strain RIC1, hits give low values 0.96 | S. cerevisiae deletion strains, locus YLR058C, strain SHM2 (second series), hits give low values 0.996 | S. cerevisiae deletion strains, locus YLR085C, strain ARP6, hits give low values 1.01 | S. cerevisiae deletion strains, locus YLR262C, strain YPT6, hits give low values 0.935 | S. cerevisiae deletion strains, locus YML094W, strain GIM5, hits give low values 0.999 | S. cerevisiae deletion strains, locus YMR219W, strain ESC1, hits give low values 0.994 | S. cerevisiae deletion strains, locus YMR263W, strain SAP30, hits give low values 0.987 | S. cerevisiae deletion strains, locus YMR307W, strain GAS1, hits give low values 0.731 | S. cerevisiae deletion strains, locus YNL153C, strain GIM3, hits give low values 1.01 | S. cerevisiae deletion strains, locus YNL298W, strain CLA4 (second series), hits give low values 1.01 | S. cerevisiae deletion strains, locus YNL322C, strain KRE1, hits give low values 0.995 | S. cerevisiae deletion strains, locus YNR030W, strain Alg12, hits give low values 0.993 | S. cerevisiae deletion strains, locus YOL006C, strain TOP1, hits give low values 1.03 | S. cerevisiae deletion strains, locus YPL055C, strain LGE1, hits give low values 1.04 | S. cerevisiae deletion strains, locus YPL241C, strain CIN2, hits give low values 1 | S. cerevisiae deletion strains, locus YPR135W, strain CTF4, hits give low values 1.02 | S. cerevisiae strains, strain wild type, hits give low values 0.991

C/C=C\C1=C(C(=O)O)N2C(=O)C(NC(=O)C(N)c3ccc(O)cc3)C2SC1 (stereo not drawn)
inactive: S. cerevisiae deletion strains, locus YAL021C, strain ccr4, hits give low values 0.983 | S. cerevisiae deletion strains, locus YAL026C, strain drs2, hits give low values 1.01 | S. cerevisiae deletion strains, locus YAL030W, strain snc1, hits give low values 1 | S. cerevisiae deletion strains, locus YBL061C, strain skt5, hits give low values 1.02 | S. cerevisiae deletion strains, locus YBR009C, strain hhf1, hits give low values 1.01 | S. cerevisiae deletion strains, locus YBR023C, strain chs3, hits give low values 1.01 | S. cerevisiae deletion strains, locus YBR171W, strain sec66, hits give low values 1.01 | S. cerevisiae deletion strains, locus YBR231C, strain swc5, hits give low values 1.01 | S. cerevisiae deletion strains, locus YBR279W, strain paf1, hits give low values 1 | S. cerevisiae deletion strains, locus YCL011C, strain gbp2, hits give low values 1 | S. cerevisiae deletion strains, locus YCL016C, strain dcc1, hits give low values 1 | [1] 1 | S. cerevisiae deletion strains, locus YCL069W, strain vba3, hits give low values 1.01 | S. cerevisiae deletion strains, locus YCR088W, strain abp1, hits give low values 1.01 | S. cerevisiae deletion strains, locus YDL005C, strain med2, hits give low values 1 | S. cerevisiae deletion strains, locus YDL040C, strain nat1, hits give low values 1.01 | S. cerevisiae deletion strains, locus YDR001C, strain nth1, hits give low values 1.01 | S. cerevisiae deletion strains, locus YDR069C, strain doa4, hits give low values 0.995 | S. cerevisiae deletion strains, locus YDR137W, strain rgp1, hits give low values 1.01 | S. cerevisiae deletion strains, locus YDR159W, strain sac3, hits give low values 0.987 | S. cerevisiae deletion strains, locus YDR195W, strain ref2 0.978 | S. cerevisiae deletion strains, locus YDR297W, strain sur2, hits give low values 1 | S. cerevisiae deletion strains, locus YDR334W, strain swr1, hits give low values 1.01 | S. cerevisiae deletion strains, locus YDR335W, strain msn5, hits give low values 1.01 | S. cerevisiae deletion strains, locus YDR392W, strain spt3, hits give low values 0.991 | S. cerevisiae deletion strains, locus YEL003W, strain gim4, hits give low values 1 | S. cerevisiae deletion strains, locus YEL037C, strain rad23, hits give low values 1.01 | S. cerevisiae deletion strains, locus YEL061C, strain CIN8 (second series), hits give low values 1 | S. cerevisiae deletion strains, locus YER015W, strain faa2, hits give low values 1 | S. cerevisiae deletion strains, locus YER016W, strain bim1, hits give low values 1.01 | S. cerevisiae deletion strains, locus YER111C, strain swi4, hits give low values 0.996 | S. cerevisiae deletion strains, locus YER155C, strain BEM2 (second series), hits give low values 1.01 | S. cerevisiae deletion strains, locus YFR010W, strain ubp6, hits give low values 1.02 | S. cerevisiae deletion strains, locus YGL167C, strain pmr1, hits give low values 1.01 | S. cerevisiae deletion strains, locus YGL173C, strain kem1, hits give low values 1 | S. cerevisiae deletion strains, locus YGL227W, strain vid30, hits give low values 1.01 | S. cerevisiae deletion strains, locus YGL240W, strain doc1, hits give low values 0.988 | S. cerevisiae deletion strains, locus YGL253W, strain hxk2, hits give low values 1.01 | S. cerevisiae deletion strains, locus YHR013C, strain ard1, hits give low values 0.997 | S. cerevisiae deletion strains, locus YHR027C, strain rpn1, hits give low values 0.993 | [2] 1.02 | S. cerevisiae deletion strains, locus YHR079C, strain IRE1, hits give low values 1.04 | S. cerevisiae deletion strains, locus YHR142W, strain chs7, hits give low values 1.03 | S. cerevisiae deletion strains, locus YJL092W, strain hpr5, hits give low values 1.01 | S. cerevisiae deletion strains, locus YJL095W, strain BCK1 (second series), hits give low values 0.998 | S. cerevisiae deletion strains, locus YJL095W, strain BCK1, hits give low values 0.997 | S. cerevisiae deletion strains, locus YJL115W, strain asf1, hits give low values 0.999 | S. cerevisiae deletion strains, locus YJL129C, strain trk1, hits give low values 1.02 | S. cerevisiae deletion strains, locus YJL154C, strain vps35, hits give low values 1.01 | S. cerevisiae deletion strains, locus YJL164C, strain tpk1, hits give low values 1.02 | S. cerevisiae deletion strains, locus YJL166W, strain qcr8, hits give low values 1 | S. cerevisiae deletion strains, locus YJR066W, strain TOR1, hits give low values 0.982 | S. cerevisiae deletion strains, locus YKL160W, strain elf1, hits give low values 1 | S. cerevisiae deletion strains, locus YKR026C, strain gcn3, hits give low values 1 | S. cerevisiae deletion strains, locus YKR091W, strain srl3, hits give low values 1 | S. cerevisiae deletion strains, locus YLL001W, strain dnm1, hits give low values 1.01 | S. cerevisiae deletion strains, locus YLL026W, hits give low values 0.999 | S. cerevisiae deletion strains, locus YLL041C, strain sdh2, hits give low values 1.03 | S. cerevisiae deletion strains, locus YLR027C, strain aat2, hits give low values 1.01 | S. cerevisiae deletion strains, locus YLR113W, strain HOG1, hits give low values 0.957 | S. cerevisiae deletion strains, locus YLR221C, strain rsa3, hits give low values 1 | S. cerevisiae deletion strains, locus YLR258W, strain gsy2, hits give low values 1.02 | S. cerevisiae deletion strains, locus YLR262C, strain YPT6 (second series), hits give low values 1.01 | S. cerevisiae deletion strains, locus YLR320W, strain mms22, hits give low values 1.02 | S. cerevisiae deletion strains, locus YLR342W, strain FKS1, hits give low values 1 | S. cerevisiae deletion strains, locus YLR357W, strain rsc2, hits give low values 1.01 | S. cerevisiae deletion strains, locus YLR370C, strain arc18, hits give low values 1.02 | S. cerevisiae deletion strains, locus YLR384C, strain iki3, hits give low values 1.02 | S. cerevisiae deletion strains, locus YML120C, strain ndi1, hits give low values 1.02 | S. cerevisiae deletion strains, locus YMR058W, strain fet3, hits give low values 1.01 | S. cerevisiae deletion strains, locus YMR125W, strain sto1, hits give low values 1.02 | S. cerevisiae deletion strains, locus YMR129W, hits give low values 1.01 | S. cerevisiae deletion strains, locus YMR205C, strain PFK2, hits give low values 1.02 | S. cerevisiae deletion strains, locus YMR231W, strain pep5, hits give low values 1 | S. cerevisiae deletion strains, locus YNL071W, strain lat1, hits give low values 1.01 | S. cerevisiae deletion strains, locus YNL183C, strain NPR1, hits give low values 0.959 | S. cerevisiae deletion strains, locus YNL209W, strain ssb2, hits give low values 0.997 | S. cerevisiae deletion strains, locus YNL248C, strain rpa49, hits give low values 1.02 | S. cerevisiae deletion strains, locus YNL322C, strain KRE1 (second series), hits give low values 0.994 | S. cerevisiae deletion strains, locus YNR049C, strain mso1, hits give low values 1.03 | S. cerevisiae deletion strains, locus YOR001W, strain rrp6, hits give low values 1.02 | S. cerevisiae deletion strains, locus YOR070C, strain gyp1, hits give low values 1.01 | S. cerevisiae deletion strains, locus YOR080W, strain dia2, hits give low values 1.01 | S. cerevisiae deletion strains, locus YOR083W, strain WHI5, hits give low values 1.01 | S. cerevisiae deletion strains, locus YOR106W, strain vam3, hits give low values 0.997 | S. cerevisiae deletion strains, locus YOR231W, strain MKK1, hits give low values 1.01 | S. cerevisiae deletion strains, locus YOR265W, strain rbl2, hits give low values 1.02 | S. cerevisiae deletion strains, locus YOR270C, strain vph1, hits give low values 1.04 | S. cerevisiae deletion strains, locus YOR290C, strain snf2, hits give low values 1 | S. cerevisiae deletion strains, locus YPL051W, strain arl3, hits give low values 1.01 | S. cerevisiae deletion strains, locus YPL078C, strain atp4, hits give low values 1.02 | S. cerevisiae deletion strains, locus YPL106C, strain sse1, hits give low values 1 | S. cerevisiae deletion strains, locus YPL240C, strain hsp82, hits give low values 1.01 | S. cerevisiae deletion strains, locus YPL256C, strain CLN2, hits give low values 1.04
